Several values for one entry are separate records, joined by “and”; a condition that tells them apart may be missing. Equal entries are not always repeated. Out of some 5,500 compounds screened, about 2,000 (36%) were called active. Not shown: some 18% with an inconclusive outcome. Cut-off read from the data, not from the text of the source: active = normalized growth mostly below about 0.91 (no sharp cut-off); inconclusive = no clear call, values can overlap the other calls; inactive = mostly above about 0.92. The list shows a part of the results.
Experiment: chemical genetic growth profiling, strain panel (AID 1159580);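 note: tested at 20 µM; growth read once vehicle control cultures reached saturation at 30 °C; 1 = growth at the plate median or of vehicle wells; lower values mean less growth of the strain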
Conditions: S. cerevisiae deletion strains, growth OD

Measured: normalized growth

CNC(C)[C@@H]1CC[C@@H](N)[C@@H](OC2[C@@H](N)C[C@@H](N)[C@H](OC3OC[C@](C)(O)[C@H](NC)[C@H]3O)[C@H]2O)O1 (stereo partly drawn)
inactive: locus YAL013W, strain DEP1, active compounds read low 1.02 | locus YAL021C, strain ccr4, active compounds read low 1.02 | locus YAL026C, strain drs2, active compounds read low 0.997 | locus YAL030W, strain snc1, active compounds read low 0.998 | locus YBL061C, strain skt5, active compounds read low 0.977 | locus YBR009C, strain hhf1, active compounds read low 1.01 | locus YBR021W, strain FUR4, active compounds read low 1.02 | locus YBR023C, strain chs3, active compounds read low 0.988 | locus YBR171W, strain sec66, active compounds read low 0.986 | locus YBR229C, strain ROT2, active compounds read low 1.02 | locus YBR231C, strain swc5, active compounds read low 0.982 | locus YBR279W, strain paf1, active compounds read low 0.991 | locus YCL011C, strain gbp2, active compounds read low 1.01 | locus YCL016C, strain dcc1, active compounds read low 1 | locus YCL029C, strain bik1, active compounds read low 1.01 | locus YCL069W, strain vba3, active compounds read low 0.992 | locus YCR088W, strain abp1, active compounds read low 0.999 | locus YDL005C, strain med2, active compounds read low 0.98 | locus YDL035C, strain GPR1, active compounds read low 1.01 | locus YDL040C, strain nat1, active compounds read low 0.994 | locus YDL074C, strain BRE1, active compounds read low 1.03 | locus YDL101C, strain DUN1, active compounds read low 1.01 | locus YDL134C, strain PPH21, active compounds read low 1 | locus YDL185W, strain tfp1, active compounds read low 1.02 | locus YDL192W, strain arf1, active compounds read low 1.04 | locus YDR001C, strain nth1, active compounds read low 0.988 | locus YDR069C, strain doa4, active compounds read low 0.988 | locus YDR101C, strain arx1, active compounds read low 0.992 | locus YDR137W, strain rgp1, active compounds read low 1.01 | locus YDR150W, strain NUM1, active compounds read low 1.01 | locus YDR159W, strain sac3, active compounds read low 0.995 | locus YDR162C, strain NBP2, active compounds read low 1.01 | locus YDR195W, strain ref2 0.947 | locus YDR297W, strain sur2, active compounds read low 0.983 | locus YDR318W, strain mcm21, active compounds read low 1.02 | locus YDR334W, strain swr1, active compounds read low 0.98 | locus YDR335W, strain msn5, active compounds read low 0.98 | locus YDR388W, active compounds read low 1.01 | locus YDR392W, strain spt3, active compounds read low 1.03 | locus YDR502C, strain sam2, active compounds read low 1.05 | locus YEL003W, strain gim4, active compounds read low 0.975 | locus YEL037C, strain rad23, active compounds read low 0.995 | locus YEL061C, strain CIN8 (second series), active compounds read low 0.982 | locus YEL061C, strain CIN8, active compounds read low 1.02 | locus YER015W, strain faa2, active compounds read low 0.993 | locus YER016W, strain bim1, active compounds read low 0.979 | locus YER110C, active compounds read low 1.02 | locus YER111C, strain swi4, active compounds read low 0.976 | locus YER155C, strain BEM2 (second series), active compounds read low 0.997 | locus YER155C, strain BEM2, active compounds read low 1.01 | locus YER167W, strain BCK2, active compounds read low 1.01 | locus YFR010W, strain ubp6, active compounds read low 0.98 | locus YGL078C, strain dbp3, active compounds read low 1.02 | locus YGL086W, strain mad1, active compounds read low 1.01 | locus YGL167C, strain pmr1, active compounds read low 0.982 | locus YGL173C, strain kem1, active compounds read low 0.974 | locus YGL227W, strain vid30, active compounds read low 0.987 | locus YGL240W, strain doc1, active compounds read low 0.99 | locus YGL248W, strain PDE1, active compounds read low 1.01 | locus YGL253W, strain hxk2, active compounds read low 0.987 | locus YGR135W, strain pre9, active compounds read low 1.05 | locus YGR229C, strain SMI1, active compounds read low 1.01 | locus YGR252W, strain gcn5, active compounds read low 1.04 | locus YHR013C, strain ard1, active compounds read low 1.02 | locus YHR027C, strain rpn1, active compounds read low 1 | locus YHR030C, strain SLT2, active compounds read low 1.02 and 0.984 | locus YHR079C, strain IRE1 (second series), active compounds read low 1.02 | locus YHR079C, strain IRE1, active compounds read low 1.01 | locus YHR094C, strain hxt1, active compounds read low 1.01 | locus YHR129C, strain ARP1, active compounds read low 1 | locus YHR142W, strain chs7, active compounds read low 0.971 | locus YHR200W, strain rpn10, active compounds read low 1.03 | locus YIL066C, strain RNR3, active compounds read low 1.01 | locus YIL073C, strain SPO22, active compounds read low 1.04 | locus YIL125W, strain kgd1, active compounds read low 1.02 | locus YIR030C, strain dcg1, active compounds read low 1.03 | locus YJL092W, strain hpr5, active compounds read low 0.993 | locus YJL095W, strain BCK1 (second series), active compounds read low 0.993 | locus YJL095W, strain BCK1, active compounds read low 1.02 and 1 | locus YJL115W, strain asf1, active compounds read low 0.982 | locus YJL129C, strain trk1, active compounds read low 0.964 | locus YJL134W, strain LCB3, active compounds read low 1.02 | locus YJL154C, strain vps35, active compounds read low 0.999 | locus YJL164C, strain tpk1, active compounds read low 1.01 | locus YJL166W, strain qcr8, active compounds read low 0.984 | locus YJL168C, strain set2, active compounds read low 1.02 | locus YJL187C, strain SWE1 (second series), active compounds read low 1.01 | locus YJL187C, strain SWE1, active compounds read low 0.992 | locus YJR043C, strain POL32, active compounds read low 0.996 | locus YJR066W, strain TOR1, active compounds read low 0.999 | locus YJR075W, strain HOC1, active compounds read low 1.03 | locus YKL009W, strain mrt4, active compounds read low 1.01 | locus YKL068W, active compounds read low 1.01 | locus YKL085W, strain MDH1 (second series), active compounds read low 1.02 | locus YKL085W, strain MDH1, active compounds read low 1.02 | locus YKL160W, strain elf1, active compounds read low 0.977 | locus YKL190W, strain CNB1, active compounds read low 1.02 | locus YKR001C, strain vps1, active compounds read low 1.02 | locus YKR026C, strain gcn3, active compounds read low 1 | locus YKR091W, strain srl3, active compounds read low 0.986 | locus YLL001W, strain dnm1, active compounds read low 0.972 | locus YLL026W, active compounds read low 0.996 | locus YLL041C, strain sdh2, active compounds read low 0.995 | locus YLR027C, strain aat2, active compounds read low 0.991 | locus YLR039C, strain RIC1, active compounds read low 1.08 | locus YLR058C, strain SHM2, active compounds read low 1.03 | locus YLR102C, strain apc9, active compounds read low 1.03 | locus YLR113W, strain HOG1, active compounds read low 0.987 | locus YLR221C, strain rsa3, active compounds read low 0.99 | locus YLR258W, strain gsy2, active compounds read low 1 | locus YLR262C, strain YPT6 (second series), active compounds read low 0.977 | locus YLR262C, strain YPT6, active compounds read low 1.05 | locus YLR268W, strain sec22, active compounds read low 1.01 | locus YLR320W, strain mms22, active compounds read low 1 | locus YLR330W, strain CHS5, active compounds read low 1.01 | locus YLR342W, strain FKS1 (second series), active compounds read low 0.996 | locus YLR342W, strain FKS1, active compounds read low 0.977 | locus YLR357W, strain rsc2, active compounds read low 0.991 | locus YLR370C, strain arc18, active compounds read low 0.984 | locus YLR371W, strain rom2, active compounds read low 1.01 | locus YLR384C, strain iki3, active compounds read low 0.992 | locus YLR418C, strain cdc73, active compounds read low 1.02 | locus YML016C, strain PPZ1, active compounds read low 1.01 | locus YML032C, strain rad52, active compounds read low 1.02 | locus YML120C, strain ndi1, active compounds read low 0.996 | locus YML124C, strain tub3, active compounds read low 1.01 | locus YMR058W, strain fet3, active compounds read low 0.994 | locus YMR078C, strain ctf18, active compounds read low 1.02 | locus YMR125W, strain sto1, active compounds read low 0.979 | locus YMR129W, active compounds read low 1 | locus YMR205C, strain PFK2, active compounds read low 0.987 | locus YMR223W, strain ubp8, active compounds read low 1.04 | locus YMR231W, strain pep5, active compounds read low 0.988 | locus YMR263W, strain SAP30, active compounds read low 1.01 | locus YMR307W, strain GAS1, active compounds read low 1 | locus YNL067W, strain RPL9B, active compounds read low 1.02 | locus YNL071W, strain lat1, active compounds read low 0.996 | locus YNL153C, strain GIM3, active compounds read low 1.01 | locus YNL183C, strain NPR1, active compounds read low 0.97 | locus YNL209W, strain ssb2, active compounds read low 1 | locus YNL233W, strain BNI4, active compounds read low 1.01 | locus YNL248C, strain rpa49, active compounds read low 1.02 | locus YNL250W, strain rad50, active compounds read low 1.05 | locus YNL271C, strain bni1, active compounds read low 1.03 | locus YNL298W, strain CLA4, active compounds read low 1.02 | locus YNL307C, strain MCK1, active compounds read low 1.03 | locus YNL322C, strain KRE1 (second series), active compounds read low 0.988 | locus YNL322C, strain KRE1, active compounds read low 1.02 | locus YNR049C, strain mso1, active compounds read low 0.986 | locus YNR052C, strain pop2, active compounds read low 1.02 | locus YOL006C, strain TOP1, active compounds read low 1.06 | locus YOL012C, strain htz1 0.693 | locus YOL147C, strain pex11, active compounds read low 1.02 | locus YOR001W, strain rrp6, active compounds read low 0.985 | locus YOR061W, strain CKA2, active compounds read low 1.01 | locus YOR069W, strain VPS5, active compounds read low 1.01 | locus YOR070C, strain gyp1, active compounds read low 0.987 | locus YOR080W, strain dia2, active compounds read low 0.982 | locus YOR083W, strain WHI5, active compounds read low 0.977 | locus YOR106W, strain vam3, active compounds read low 0.983 | locus YOR136W, strain idh2, active compounds read low 1.02 | locus YOR144C, strain elg1, active compounds read low 1.01 | locus YOR184W, strain ser1, active compounds read low 1.03 | locus YOR231W, strain MKK1, active compounds read low 0.976 | locus YOR265W, strain rbl2, active compounds read low 0.987 | locus YOR270C, strain vph1, active compounds read low 0.996 | locus YOR290C, strain snf2, active compounds read low 1.01 | locus YOR316C, strain cot1, active compounds read low 1.02 | locus YPL051W, strain arl3, active compounds read low 0.982 | locus YPL078C, strain atp4, active compounds read low 0.973 | locus YPL106C, strain sse1, active compounds read low 1 | locus YPL240C, strain hsp82, active compounds read low 0.99 | locus YPL256C, strain CLN2, active compounds read low 0.988 | locus YPR119W, strain clb2, active compounds read low 1.03 | locus YPR141C, strain kar3, active compounds read low 1.02 | locus YPR163C, strain tif3, active compounds read low 1.02 | locus YPR167C, strain met16, active compounds read low 1.02 | strain wtn01, active compounds read low 1.01

Reference: PubChem BioAssay AID1159580 (chemical genetic matrix, 2015)
